Laboratory results published in the supplement of paper PMC6555819.

How the values were obtained:
Assay in all cases: PBM binding z-score (relative to random genomic background probes); higher = stronger binding; sequences stand for … in GC…GCGATTGACAGCGTAGAATGAAGG
[1] = system: FXR:RXRa (NR concentration 270 nM, RXRa partner concentration 90 nM)
How it was run: (§1)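 Custom Agilent 4×180K protein-binding microarrays carried double-stranded probes. Their 34-nt variable regions held direct-repeat seeds, single-nucleotide variants, half-site ablations and random human genomic background sequences. Arrays were incubated 1 h with ligand-free nuclear receptor dimers in PBS pH 7.4, 2% milk, 0.02% Triton X-100, 1 mM DTT, 0.2 mg/mL BSA and 0.4 mg/ml salmon testes DNA. Antibodies against each partner (one per run) detected binding, and scanned fluorescence was regression-normalized. Binding z-scores use random background probes as reference.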

[2] = system: LXRa:RXRa (NR concentration 270 nM, RXRa partner concentration 90 nM)
How it was run: as §1

[3] = system: LXRa homodimer (NR concentration 270 nM)
How it was run: as §1

[4] = system: LXRb:RXRa (NR concentration 270 nM, RXRa partner concentration 90 nM)
How it was run: as §1

[5] = system: LXRb homodimer (NR concentration 270 nM)
How it was run: as §1

[6] = system: PPARa:RXRa (NR concentration 270 nM, RXRa partner concentration 90 nM)
How it was run: as §1

[7] = system: PPARg:RXRa (NR concentration 180 nM, RXRa partner concentration 90 nM)
How it was run: as §1

[8] = system: PPARg:RXRa 270nM:90nM, anti-RXR (NR concentration 270 nM, RXRa partner concentration 90 nM)
How it was run: as §1

[9] = system: PPARg:RXRa 30nM:10nM, anti-RXR (NR concentration 30 nM, RXRa partner concentration 10 nM)
How it was run: as §1

[10] = system: PPARg:RXRa 90nM:30nM, anti-RXR (NR concentration 90 nM, RXRa partner concentration 30 nM)
How it was run: as §1

[11] = system: PPARg:RXRa DBDmut IVT, anti-RXR (DBD mutation: RXRa K156A/R161A, NR concentration 270 nM, RXRa partner concentration 90 nM)
How it was run: as §1

[12] = system: PPARg:RXRa IVT, anti-PPARg (NR concentration 270 nM, RXRa partner concentration 90 nM)
How it was run: as §1

[13] = system: PPARg DBDmut:RXRa IVT, anti-PPARg (DBD mutation: PPARg1 K132A/R137A, NR concentration 270 nM, RXRa partner concentration 90 nM)
How it was run: as §1

[14] = system: PPARg DBDmut IVT, anti-PPARg (DBD mutation: PPARg1 K132A/R137A, NR concentration 270 nM)
How it was run: as §1

[15] = system: PPARg homodimer (NR concentration 180 nM)
How it was run: as §1

[16] = system: PXR:RXRa (NR concentration 270 nM, RXRa partner concentration 90 nM)
How it was run: as §1

[17] = system: PXR homodimer (NR concentration 270 nM)
How it was run: as §1

[18] = system: RARa:RXR (NR concentration 270 nM, RXRa partner concentration 90 nM)
How it was run: as §1

[19] = system: RARa homodimer (NR concentration 270 nM)
How it was run: as §1

[20] = system: RARb:RXRa (NR concentration 270 nM, RXRa partner concentration 90 nM)
How it was run: as §1

Sequence	PBM binding z-score [1]	PBM binding z-score [2]	PBM binding z-score [3]	PBM binding z-score [4]	PBM binding z-score [5]	PBM binding z-score [6]	PBM binding z-score [7]	PBM binding z-score [8]	PBM binding z-score [9]	PBM binding z-score [10]	PBM binding z-score [11]	PBM binding z-score [12]	PBM binding z-score [13]	PBM binding z-score [14]	PBM binding z-score [15]	PBM binding z-score [16]	PBM binding z-score [17]	PBM binding z-score [18]	PBM binding z-score [19]	PBM binding z-score [20]
CGTCCAAGGTCATGGGAGGTCAGTGAAGACAGAT	7.92	7.36	5.12	6.35	0.656	6.08	6.25	6.11	2.74	5.07	2.93	4.47	0.44	-0.0199	4.73	7.17	5.18	6.5	2.4	5.61
ATCGAAAGGTCGAAAGTGAGTATACCCACCCGAA	3.56	3.24	0.172	2.67	0.816	3.74	2.17	2.5	1.05	2.05	-0.0216	1.35	1.11	0.905	0.0924	2.02	0.265	2.62	0.478	3.19
CCTTACGGGTCAAGGTTGTAGCACGGGTGGTACG	4.89	3.37	-0.181	2.48	-0.0387	4.68	4.01	4.21	1.2	3	0.974	3.06	0.572	-0.462	1.93	2.61	-0.423	3.82	-0.14	3.86
CCCACTGGGCCATTCAGAGGTCATTGATCATATG	2.54	4.33	5.65	3.72	0.313	3.79	2.37	3.28	0.826	2.27	3.42	4.55	0.045	-0.746	1.93	4.67	2	4.2	0.72	2.96
CCTCGGAGGACAACAGGAGGTCAAAGCTGCCAGA	2.61	4.28	5.15	3.51	0.0871	3.68	1.17	1.56	-0.109	0.958	0.133	1.07	-0.509	-2.06	2.31	4.04	1.35	4.12	0.524	3.25
ACTCGGAGGACAAATGTCAGAGCTACGCCAGTGA	-0.155	-0.111	-0.289	-0.522	-0.374	0.306	1.34	1.99	0.613	1.36	0.158	0.0513	0.143	-1.07	-0.0876	-0.536	-0.343	-0.444	-0.635	1.44
ACTAGGTGGTCAGCTGAGGTCACACACAATTCGG	3.12	3.37	2.31	3.52	-0.173	3.87	2.43	2.63	0.956	2.14	1.21	3.02	0.296	0.306	1.93	5.62	1.01	4.73	0.58	3.78
TCTGCTATGTCAACGATGGTCAGCTAATCTGCTA	-0.367	-0.339	-1.07	-0.513	-0.553	-0.269	-0.313	0.46	1.01	0.668	0.814	-0.00611	0.00527	-0.18	-1.25	-0.217	-1.19	-0.446	-1.27	0.575
TCTGCTAGGTCAGGTGGTCAGCTAACGAGCTGCC	1.39	0.774	-0.474	0.66	0.161	1.89	1.01	2.36	1.38	1.98	2.43	2.96	-0.185	-0.486	-0.444	0.451	-0.687	1.18	-1.1	3.38
AGTCAAAGTTCATCTAGGTATCGTAAGATATGCT	6.52	5.79	5.29	3.63	2.09	4.52	6.38	5.82	3.16	5.19	0.0537	2.59	0.906	0.493	2.49	5.11	5.44	3.62	1.32	4.95
GCTGCTAGGTCATGTTGGTCAGCTAACGGGTACG	3.46	2.59	0.616	1.75	0.329	3.03	1.62	2.3	0.174	1.38	4.28	3.3	0.275	1.15	2.55	1.49	-0.31	2.42	0.287	3.69
TAGCATAGGTCATGCGGGCCAGTATAGTGTCGGC	5.29	5.13	0.874	3.33	-0.127	5.22	4.08	4.44	0.97	3.18	1	2.48	0.261	-0.165	1.08	2.83	0.0553	3.38	-0.53	4.13
CGTCCGAGGTCAATGCTAGGTCAGTGAAAGCATT	7.31	5.94	2.78	5.22	1.08	5.78	5.25	5.35	1.89	4.18	3.56	4.42	-0.103	-0.0468	4.53	5.62	2.14	6.71	0.652	5.17
CGTCCAAGGTCACCAGGTCAGTGAAAGCGACGTG	7.52	5.47	1.42	4.08	0.282	6.01	7.61	6.88	3.48	5.87	4.53	5.56	0.432	-0.2	5.06	5.13	1.21	6.39	2.58	5.42
CCTACTGGGCCATACAGAGGTCATTGATCATATG	2.83	4.1	5.31	3.73	0.274	3.89	2.98	3.58	1.03	2.85	4.36	4.21	1.03	0.445	4.53	5.28	2.92	5.24	1.8	3.12
CAAACTAGGTCACAGAGGTTAAAGTCCGTGCGTA	5.89	5.17	3.01	4.28	0.562	6.05	9.43	7.64	5.91	7.56	8.23	9.05	7.06	4.73	2.92	4.74	3.84	4.65	1.69	4.62
CAAACTAGGTCAAAGGTCAAACTCGAGCCAACCA	8.63	7.62	6.78	7.4	3.51	7.76	14.1	11.6	13.3	13.7	8.72	9.06	5.54	4.24	5.23	7.03	2.84	8.96	3.29	5.81
TCTAGTTGGTCATGGAGGTCACACACGACGGGTA	3.61	3.7	3.33	3.3	1.23	3.9	3.39	3.95	3.27	3.52	2.58	3.96	1.39	1.01	3.56	4.8	2.15	4.97	2.88	3.77
CCTACTGGGCCAAAGGACATTGATTCCAATGCTC	-0.0323	-0.0828	-0.295	-0.127	-0.465	2.62	5.82	6.75	5.26	7.73	4.14	4.09	-0.131	-0.115	0.47	-0.488	-0.554	-0.324	-0.235	0.93
GATACAGGGTCAGCTAGAGGGCAGAGTATGGAAA	4.97	3.61	0.31	3.04	-0.0711	4.5	4.11	3.6	0.823	2.38	1.36	2.69	1.37	0.18	4.2	4.38	0.747	5.63	1.68	4.51
TCTAGTTGGTGACGGAGGTCACACACGACGGGTA	2.59	3.03	1.85	2.9	0.435	3.65	2.52	3.45	3.36	3.36	1.77	3.08	0.76	0.756	2.31	3.78	0.917	3.78	0.681	3.36
TAGCCTAGGTCATGCGGGCCAGCATAGTGTCGGC	3.77	3	0.115	1.37	-0.19	3.4	2.11	2.55	0.274	1.49	1.81	2.94	0.0937	-0.357	1.08	1.52	-0.642	2.1	-0.53	3.59
CCTACTGTGCCATTCAGAGGTCATTGATCATATG	2.84	4.75	6.87	4.59	1.67	3.96	1.74	2.71	0.936	1.83	3.76	3.54	0.945	0.536	2.73	4.89	2.63	4.4	1.62	3.08
CGAACTAGGTCAACGACAGTGAATCTCCGCACGC	3.59	2.08	0.0952	1.47	-0.0209	4.54	7.37	6.13	3.91	5.64	7.66	7.96	4.33	5.05	2.87	0.983	-0.0485	1.99	-0.0648	3.83
CCTTACGGGTCACTCCATGTTATAGCATCGGAGT	4.2	4.36	-0.0151	2.66	0.251	4.37	3.24	3.49	0.894	2.33	2.24	3.12	0.606	0.266	2.26	2.73	0.163	3.26	0.537	3.59
TGAATGAAGTTAAAGATCAGGGAACGTGGCGTCG	-0.402	-0.168	-0.348	-0.389	-0.518	0.212	0.843	1.61	0.713	1.3	-0.838	-0.0985	0.102	0.236	-0.094	-0.563	-0.811	-0.169	-0.374	-0.227
GCTGCTAGGTCAACTGATGGTCAGCTAAAGCTCG	4.31	3.05	0.34	2.04	-0.115	3.63	2.88	3.35	0.939	2.08	4.92	4.19	-0.0375	-1.12	1.55	1.66	-0.596	3	0.346	4.26
TGTCAAAGCTCAAAGGTAACGTAAGTATCCACAC	0.08	-0.0986	-0.625	0.416	-0.838	1.04	1.25	1.81	0.686	1.43	-0.538	0.996	0.525	0.434	-0.0175	0.078	-0.43	0.683	-0.12	0.692
